According to PubChem BioAssay (NCI):
About 83,000 compounds went through this panel and 20% of them were active in at least one assay; those are over-represented in the sample as a whole.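 Cells were grown in 96-well plates and exposed to the test compound at a single concentration for 48 hours; results are reported as percent growth, with values below 10 considered active.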 Unmarked numbers belong to inactive results. Active and inactive are the calls of the source.

Columns and labels:
Assay in all cases: NCI-60 one-dose screen, 48 h (100 = growth as untreated, 0 = no growth, -100 = all killed)
SK-MEL-2 melanoma = settings: 10 µM unless noted
EKVX NSCLC = settings: 10 µM unless noted
UO-31 renal = settings: 10 µM unless noted
TK-10 renal = settings: 10 µM unless noted
ACHN renal = settings: 10 µM unless noted
CCRF-CEM leukemia = settings: 10 µM unless noted
CAKI-1 renal = settings: 10 µM
A498 renal = settings: 10 µM unless noted
MOLT-4 leukemia = settings: 10 µM unless noted

**Q.** How did the growth (SK-MEL-2 melanoma) turn out when `CCCOC(=O)c1ccc([N+](=O)[O-])o1` was run?
**A.** 102%

**Q.** And the growth (EKVX NSCLC)?
**A.** 112%

**Q.** What about the growth (UO-31 renal) of the same compound?
**A.** 96.2%

**Q.** And the growth (TK-10 renal)?
**A.** 104%

**Q.** And the growth (ACHN renal)?
**A.** 105%

**Q.** And the growth (CCRF-CEM leukemia)?
**A.** 97.4%

**Q.** How did the growth (SK-MEL-2 melanoma) turn out when `O=[N+]([O-])c1cccc(C(c2ccccc2)c2ccccc2)c1` was run?
**A.** 97.8%

**Q.** And the growth (EKVX NSCLC)?
**A.** 79.1%

**Q.** What about the growth (UO-31 renal) of the same compound?
**A.** 75.7%

**Q.** What about the growth (ACHN renal) of the same compound?
**A.** 85.9%

**Q.** And the growth (CAKI-1 renal)?
**A.** 56.8%

**Q.** What about the growth (A498 renal) of the same compound?
**A.** 91%

**Q.** What about the growth (CCRF-CEM leukemia) of the same compound?
**A.** 87.2%

**Q.** And the growth (MOLT-4 leukemia)?
**A.** 83.3%

**Q.** `O=C(Nc1ccc(-n2cc(-c3ccncc3)c(-c3ccc(O)c(Cl)c3)n2)cc1)c1cc(Cl)cc(Cl)c1` was tested. Which growth (SK-MEL-2 melanoma) did it give?
**A.** 7.85% (active)

**Q.** And the growth (EKVX NSCLC)?
**A.** 56.5%

**Q.** And the growth (UO-31 renal)?
**A.** 16.4%

**Q.** What about the growth (ACHN renal) of the same compound?
**A.** 16.2%

**Q.** What about the growth (A498 renal) of the same compound?
**A.** 95.4%

**Q.** And the growth (CCRF-CEM leukemia)?
**A.** 16.9%

**Q.** What about the growth (MOLT-4 leukemia) of the same compound?
**A.** 11.1%

**Q.** Which growth (SK-MEL-2 melanoma) does the source give for `O=C(Nc1ccc(-n2cc(-c3ccncc3)c(-c3ccc(O)c(Cl)c3)n2)cc1)Nc1ccc(Cl)c(C(F)(F)F)c1` here?
**A.** -42.2% (active)

**Q.** What about the growth (EKVX NSCLC) of the same compound?
**A.** 19.5%

**Q.** What about the growth (UO-31 renal) of the same compound?
**A.** 13.6%

**Q.** What about the growth (ACHN renal) of the same compound?
**A.** 13.2%

**Q.** And the growth (CAKI-1 renal)?
**A.** -3.83% (active)

**Q.** What about the growth (A498 renal) of the same compound?
**A.** 63.5%

**Q.** And the growth (CCRF-CEM leukemia)?
**A.** 7.92% (active)

**Q.** And the growth (MOLT-4 leukemia)?
**A.** 9.62% (active)

**Q.** Which results are given for `CCc1c(C)c2cc(-n3c(-c4ccc(OC)cc4)csc3=N)c(O)c(C)c2oc1=O`?
**A.** growth (SK-MEL-2 melanoma): 10.7%; growth (EKVX NSCLC): 19.4%; growth (UO-31 renal): 14.3%; growth (TK-10 renal): 64.7%; growth (A498 renal): 17.1%; growth (CCRF-CEM leukemia): 7.21% (active); growth (MOLT-4 leukemia): 6.48% (active)

**Q.** For `O=C1OC(=O)C2C3CC(c4ccccc43)C12` (stereo not given), which growth (SK-MEL-2 melanoma) is on record?
**A.** 125%

**Q.** And the growth (EKVX NSCLC)?
**A.** 99.3%

**Q.** And the growth (UO-31 renal)?
**A.** 76.2%

**Q.** And the growth (TK-10 renal)?
**A.** 123%

**Q.** And the growth (ACHN renal)?
**A.** 90.1%

**Q.** And the growth (A498 renal)?
**A.** 110%

**Q.** And the growth (CCRF-CEM leukemia)?
**A.** 98.8%

**Q.** What about the growth (MOLT-4 leukemia) of the same compound?
**A.** 104%

**Q.** For `O=C(Nc1cccc(-n2ccc3c(NC(=O)c4ccccc4)ncnc32)c1)Nc1ccc(Cl)c(C(F)(F)F)c1`, which growth (SK-MEL-2 melanoma) is on record?
**A.** -8.08% (active)

**Q.** What about the growth (EKVX NSCLC) of the same compound?
**A.** 32.1%

**Q.** And the growth (UO-31 renal)?
**A.** 43.5%

**Q.** And the growth (ACHN renal)?
**A.** 25.5%

**Q.** And the growth (CAKI-1 renal)?
**A.** 18.1%

**Q.** What about the growth (A498 renal) of the same compound?
**A.** 42.9%

**Q.** What about the growth (CCRF-CEM leukemia) of the same compound?
**A.** 16.4%

**Q.** What about the growth (MOLT-4 leukemia) of the same compound?
**A.** 15.8%

**Q.** Which results are given for `O=C(Cn1c2ccccc2c2ccncc21)N/N=C/c1c[nH]c2ccccc12`?
**A.** growth (SK-MEL-2 melanoma): 95.3%; growth (EKVX NSCLC): 91.2%; growth (UO-31 renal): 103%; growth (TK-10 renal): 113%; growth (ACHN renal): 77.7%; growth (A498 renal): 104%; growth (CCRF-CEM leukemia): 43.8%; growth (MOLT-4 leukemia): 53.4%
